Out of some 370,000 compounds screened, about 1,100 (0.3%) were called active. About 1% were inconclusive and are not listed. The entries come from a sample that favours actives as a whole. A number with no mark means an inactive call. Calls come from the whole dose curve; as a rule, active = well fitted activation curve with a large enough effect; inconclusive = small, poorly fitted or top-dose-only effect; inactive = flat fitted curve, though single readings scatter.
% is set by controls: 0 for no effect and ±100 for the full control effect; potency is the fitted concentration of half-maximal effect.

Chain of Relaxin receptor 1 (Homo sapiens) (Q9HBX9 whole entry, looked up): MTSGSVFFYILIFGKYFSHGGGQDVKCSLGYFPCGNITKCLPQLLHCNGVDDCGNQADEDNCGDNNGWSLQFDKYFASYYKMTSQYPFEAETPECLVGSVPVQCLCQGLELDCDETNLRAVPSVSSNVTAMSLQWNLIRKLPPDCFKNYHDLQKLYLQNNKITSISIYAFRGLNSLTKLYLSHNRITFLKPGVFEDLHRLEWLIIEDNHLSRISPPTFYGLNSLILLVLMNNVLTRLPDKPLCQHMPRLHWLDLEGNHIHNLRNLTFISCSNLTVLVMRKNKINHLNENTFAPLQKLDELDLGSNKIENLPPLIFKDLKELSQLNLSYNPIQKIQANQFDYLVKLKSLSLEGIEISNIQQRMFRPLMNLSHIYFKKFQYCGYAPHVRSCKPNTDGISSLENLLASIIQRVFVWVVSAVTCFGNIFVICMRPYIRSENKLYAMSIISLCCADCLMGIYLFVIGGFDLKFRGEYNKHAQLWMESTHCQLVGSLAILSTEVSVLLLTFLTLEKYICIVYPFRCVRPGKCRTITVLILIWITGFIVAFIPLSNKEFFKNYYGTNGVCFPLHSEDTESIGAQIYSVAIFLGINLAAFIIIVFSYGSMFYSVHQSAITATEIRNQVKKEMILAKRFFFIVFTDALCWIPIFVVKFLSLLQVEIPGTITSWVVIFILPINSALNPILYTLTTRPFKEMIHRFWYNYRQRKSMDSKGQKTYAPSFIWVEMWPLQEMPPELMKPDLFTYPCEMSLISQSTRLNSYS

The assay concerns the target Relaxin receptor 1 (Homo sapiens) (UniProt Q9HBX9). The assay is described as follows: qHTS Assay for Agonists of the Relaxin Receptor RXFP1. Note: nearly all actives have a fitted effect of over 60% in size. Conditions: HEK293T-RXFP1 cAMP TR-FRET, 30 min; series mostly up to 57.5 µM; activation: at the top concentration. The procedure, abridged: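 HEK293 cells stably expressing RXFP1, treated 30 min at 37C with compounds plus PDE4 inhibitor Ro 20174; cAMP measured by HTRF TR-FRET. Normalized to buffer and 29 nM porcine relaxin; EC50 by Hill fit.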
A general note: qHTS replaces the single test concentration by a dilution series.
For the compound `O=C(CCn1c(=O)c2sccc2n(Cc2ccc(F)cc2)c1=O)NCc1ccc2c(c1)OCO2`, the “activation” value was 13.4%.
For `CCCCN1CC(c2nc3ccccc3n2CCCCOc2ccc(C)cc2C)CC1=O` (stereo unspecified), the “activation” value was -4.27%.
Same read-out and setting: as for `COc1ccc(-c2nc3c(c(SCC(=O)Nc4ccc(C(=O)O)cc4)n2)Cc2ccccc2O3)cc1`, the figure is 21.7%; as for `CCC(Sc1nc2n[nH]c(C)c2c(=N)n1-c1ccccc1Cl)C(=O)N(CC)CC` (stereo unspecified), 3.81%; as for `COc1ccccc1-c1nnc(SCC(N)=O)o1`, 11.1%.
On to `COc1ccc2c(c1)Cc1sc(NC(=O)c3ccccc3Br)nc1-2`, for which the “activation” value is -0.462%.
Same read-out and setting: as for `CCCN1C(=O)C(O)(CC(=O)c2ccc(CC)cc2)c2cc(Br)ccc21` (stereo unspecified), the figure is 0.237%; as for `Cn1c(=O)c2c(ncn2CC(=O)N2CCN(c3ccccc3)CC2)n(C)c1=O`, 5.92%.
With `CC(=O)N1CCCc2ccc(NS(=O)(=O)c3ccc(F)cc3F)cc21`, the “activation” value was -0.645%.
As to `COc1cccc(-c2nc(CS(=O)(=O)CC(=O)N3CCN(c4cc(C)ccc4C)CC3)c(C)o2)c1`, the “activation” value is -2.79%.
Still for that read-out and setting: the result for `CCC(=O)Nc1ccccc1-c1nc2ccccc2n(CC(=O)Nc2ccc(C)c(C)c2)c1=O` reads -4.71%; that for `CCOC(=O)c1ccc(NC(=O)CSc2nc3c([nH]c4ccccc43)c(=O)n2C)cc1`, 1.08%; that for `Cc1cccc2nc(CSc3nc4[nH]ncc4c(=O)n3-c3cccc(Cl)c3)cc(=O)n12`, 0.541%.
On the same count and under the same terms, as for `COc1ccc(CNC(=O)CSc2n[nH]c(-c3ccc(F)cc3)n2)cc1`, the figure is 1.03%.
Same read-out and setting: as for `CCOC(=O)c1sc(=NC(=O)/C=C/c2cccs2)n(C)c1C`, the figure is 2.99%; as for `CC(=O)Nc1cccc(NC(=O)CSc2nccn2Cc2ccc3c(c2)OCO3)c1`, 2.66%.
As to `Cc1nn2c(=O)cc(COC(=O)c3cccc(NC(=O)COc4ccccc4Cl)c3)nc2s1`, the “activation” value is 0.441%.
For `Cc1cccc(N2CCN(C(=O)CCn3c(=O)c4cccn4c4cccnc43)CC2C)c1` (stereo unspecified), the “activation” value was 0.827%.
The same measure, in the same setting: as for `COc1ccc(NC(=O)NC(C)c2c(-n3cccc3)sc(C)c2C)cc1OC` (stereo unspecified), the figure is 1.3%; as for `COc1cccc(-n2cc(C(=O)NCc3cccc(Cl)c3)c3ccccc3c2=O)c1`, 1.08%.
Regarding `Cc1c(Cl)cccc1NC(=O)Cn1cc(C(=O)c2cccs2)c2ccccc21`, the “activation” value is 2.58%.
`CC1CCN(C(=O)Cn2c(=O)n(-c3ccc(Cl)cc3)c(=O)c3c4c(sc32)CCC4)CC1`: the “activation” value is 26.2%.
As to `COc1cccc(C(=O)Nc2nnc(S(=O)(=O)N(C)c3ccccc3)s2)c1`, the “activation” value is 1.2%.
On the same count and under the same terms, as for `Cc1ccc(Nc2c(-c3ccc(Cl)cc3)nc3sccn23)c(C)c1`, the figure is 0.704%; as for `Cc1cccc(Cn2c(SCc3ccc(C(=O)N4CCC(C)CC4)cc3)nc3ccncc32)c1`, -0.29%.
The same measure, in the same setting: the result for `COc1ccc2c(c1)c(=O)c(C(=O)c1ccccc1)cn2CC(=O)Nc1ccc2c(c1)OCCO2` reads 0.33%.
Regarding `COc1cccc(CNC(=O)Cn2ncn3c(cc4ccccc43)c2=O)c1`, the “activation” value is 4.71%.
The same measure, in the same setting: the result for `CC(C)CCSc1ncnc2c1oc1nc3c(cc12)COC(C)(C)C3` reads 3.1%.
Consider `CC1(C)Cc2nc3sc4c(SCC(=O)NC(c5ccccc5)c5ccccc5)ncnc4c3cc2CO1`, for which the Potency was 3.16 µM (active).
Turning to `CCN1CCN(Cc2c(O)ccc3oc(C)c(C(=O)Nc4ccc(C)cc4C)c23)CC1`, the “activation” value was 0.265%.
On to `CC(C)(C)C1CCc2c(sc(NC(=O)c3ccccc3F)c2C(=O)N2CCCCC2)C1` (stereo unspecified), for which the “activation” value was 6.29%.
The same measure, in the same setting: the result for `CCN(CC)c1ccc(C2C(C(N)=O)=C(C)Nc3nc(SCc4ccccc4)nn32)cc1` (stereo unspecified) reads 3.85%; that for `CCCN(CCC)CCNC(=O)c1ccc2c(c1)NC(=O)C(CS(=O)(=O)Cc1cccc(Br)c1)N2` (stereo unspecified), 3.62%.
In the case of `COc1cc(OC)cc(C(=O)Nc2c(C(=O)Nc3ccc(F)cc3)oc3ccccc23)c1`, the “activation” value was 21.3%.
On to `O=C(CSc1ncnc2scc(-c3ccccc3)c12)NCc1ccc2c(c1)OCO2`, for which the “activation” value was 3.7%.
In the case of `CCOC(=O)CNC(=O)CSc1ccc2nnc(-c3cccnc3)n2n1`, the Potency was 17.8 µM (active).
Regarding `Cc1cc(C)cc(OCC(=O)Nc2nc(-c3ccc(F)cc3)ns2)c1`, the “activation” value is 16.4%.
The same measure, in the same setting: the result for `O=C(Cn1nc(Cc2cccnc2)c2ccccc2c1=O)N1CCN(c2ccccc2F)CC1` reads 1.65%; that for `CCN(CC)S(=O)(=O)c1ccc(C(=O)N=c2sc3cccc(OC)c3n2C)cc1`, 3.69%; that for `COc1ccc(-c2cn3c(n2)sc2cc(C(=O)Nc4ccccc4F)ccc23)cc1`, 12.7%.
The same measure, in the same setting: the result for `Cc1ccccc1NC(=O)Cn1c(=O)n(CCCCC(=O)NCc2ccccc2Cl)c(=O)c2ccccc21` reads -0.36%; that for `O=C(COc1ccc(Cl)cc1)Nc1ccccc1OCc1cc(=O)n2ccccc2n1`, 6.2%; that for `Cn1nnnc1SCCNCc1ccc(Cl)c(Cl)c1`, 6.77%.
As for `Fc1ccc(-c2nn(-c3ccccc3Cl)c3c2cnc2ccccc23)cc1`, the “activation” value is 1.05%.
As to `CCOC(=O)c1ccc(N2C(=O)c3[nH]nc(-c4ccccc4)c3C2c2ccc(C(C)C)cc2)cc1` (stereo unspecified), the “activation” value was 1.54%.
Consider `Cc1cc(NS(=O)(=O)c2ccc(NC(=O)c3ccccc3C)cc2)nc(C)n1`, for which the “activation” value is 0.704%.
Take `CCOC(=O)c1ccc(CSc2nnc3cc(C)c4ccccc4n23)cc1`: the “activation” value is -0.266%.
With `COc1ccccc1CNC(=O)C(=O)NCC(c1ccco1)S(=O)(=O)c1ccc(F)cc1` (stereo unspecified), the “activation” value was -0.717%.
For `Cc1ccccc1CSc1nc(-c2ccccc2)nc2c1Cc1c(CO)cnc(C)c1O2`, the “activation” value was 6.11%.
The same measure, in the same setting: as for `O=C(CSc1nccn1-c1ccc(F)cc1)Nc1cccc2ccccc12`, the figure is -0.361%; as for `CCOC(=O)c1c(C)[nH]c(CCC(=O)NCCCN2CCN(c3cccc(Cl)c3)CC2)c1C`, 1.78%; as for `COc1ccc(Cn2ccnc2SCC(=O)Nc2ccc3c(c2)OCO3)cc1`, 0.543%.
Still for that read-out and setting: as for `O=c1cc(-c2ccccc2)n2c(SCc3ccccc3)nnc2[nH]1`, the figure is 6.6%; as for `Cc1ccc(S(=O)(=O)N(Cc2nc(-c3ccc(Cl)cc3)no2)C2CCCCC2)cc1`, 0.473%.
Take `COc1ccc(C(=O)COC(=O)Cn2cnc3c2c(=O)n(C)c(=O)n3C)c(OC)c1`: the Potency is 15.8 µM (active).
For `Cn1c(=O)c2c(SCC(=O)N3CCOCC3)nc(C3CC3)nc2n(C)c1=O`, the “activation” value was 9.17%.
Still for that read-out and setting: as for `O=C1CN(C(=O)Nc2ccccc2C(F)(F)F)C(c2ccccc2)c2c(sc3c2CCCC3)N1` (stereo unspecified), the figure is -3.54%; as for `Cc1ccc(CCNC(=O)c2ccc3c(c2)nc2n3CCC(C)C2)cc1` (stereo unspecified), -2.6%; as for `CC(=O)N1CCCc2cc(S(=O)(=O)Nc3ccc(Cl)cc3F)ccc21`, -0.63%.
As to `COc1ccc(Cc2nc3ccc(C(=O)NCc4ccc(OC)cc4OC)cc3o2)cc1`, the “activation” value is -1.3%.
Still for that read-out and setting: the result for `COc1ccc(NC(=O)CCc2nnc3n(CC(C)C)c(=O)c4ccccc4n23)cc1OC` reads 1.01%.

These data come from PubChem BioAssay AID2676 (National Center for Advancing Translational Sciences (NCATS), 2010).
